Screening results deposited in PubChem by National Center for Advancing Translational Sciences (NCATS).
Pf Dd2 inh = qHTS Primary assay for Inhibitors of Plasmodium falciparum Dd2 growth in vitro | P. falciparum Dd2 growth, SYBR Green, 72 h | Potency, µM (titrated, usually from 28.9 µM), without a hit: at the highest dose activity, negative = inhibition, most hits filed as inhibitors | hit rate 4.3% among 120,000 | AID 1347417, 2020; active means well fitted inhibition curve with a large enough effect;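 further: plate controls were DMSO vehicle for no effect and reference drug for full effect; nearly all actives have a fitted effect of over 65% in size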
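Readout: SYBR Green fluorescence, 485 nm excitation, 535 nm emission, after ~16 h lysis at 37C. Before that, Dd2-infected red cells (2.5% hematocrit) grew 72 h with compound, 29 uM top final concentration.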
* hit, by the source's call; i = inactive; [ ] = dose if it differs, or a comment. This is one part of a sample in which hits are shown more often than they occur. Potency means the concentration at half of the fitted maximal effect.

SMILES	Pf Dd2 inh
CCC(CC)C(=O)NC[C@H]1C[C@@H]2CCN1C[C@@H]2c1cc(-c2ccco2)nc(C)n1	-30%[44.1 µM]
COc1ccccc1CNC(=O)C1CCN(c2cn[nH]c(=O)c2)C1 (centres undefined)	1%
Cc1cccc(Cn2c(SCc3ccc(C(=O)NC4CCCCC4)cc3)nc3cccnc32)c1	10µM*
Cn1nc(-c2ccc3ccccc3c2)cc1[C@H]1CN2CC[C@H]1C[C@@H]2CNS(=O)(=O)c1cccs1	13µM*
Cc1cccn2c(Nc3ccc4c(c3)OCCO4)c(-c3ccc(Br)o3)nc12	8.9µM*
COc1ccc(-c2cc([C@H]3CN4CC[C@H]3C[C@@H]4CNC(=O)NC(C)C)nc(C)n2)cc1OC	i
COCCc1noc([C@@H]2CC(F)(F)CN2C(=O)c2ccccc2F)n1	-24%
CC#CCn1cc2c3c(cccc31)[C@H](CC(C)C)N[C@H](C(=O)N1CCN(CCO)CC1)C2	10µM*
C[S+](=O)([O-])N1Cc2ccccc2CC2(CCCN(Cc3ccccc3)C2)C1 (centres undefined)	-12%
COc1ccc(-c2nnc3n2CCN(C(=O)C2CCCC2)C3)cc1	-18%[44.1 µM]
O=C(c1cocn1)N1C[C@@H](COc2ccncc2)[C@H](c2ccccn2)C1	6%
CCCNc1cc(N2CCC(CCC(=O)N3CCN(c4ccccc4F)CC3)CC2)ncn1	11µM*
O=C1NCCCCCCN(C(=O)c2ccoc2)[C@H]2C[C@H](C(=O)N3CCN(c4ccccn4)CC3)C[C@@H]12	i
Cc1ccc(NC(=O)N2C[C@@H](F)C[C@H]2C(=O)N2CCc3ccccc3C2)c(C)c1	-22%
COc1ccc(C(=O)N2CCC3(CC2)C(OC)C(=O)N3CC2CC2)cn1 (centres undefined)	16%
CN(C)CCN1CC2(CCCN(C(=O)CN(C)c3ccccc3)C2)CCC1=O (centres undefined)	-2%
C=C[C@H]1CN2CC[C@H]1C[C@@H]2CNS(=O)(=O)c1ccc(Cl)cc1	-6%[44.1 µM]
CCOC(=O)C1(Cc2ccccc2F)CCCN(C(=O)C(=O)c2ccco2)C1 (centres undefined)	-2%
CC(C)C1CN(C(=O)CN2CCCCC2=O)CCCN1Cc1ccc(F)cc1 (centres undefined)	-10%
CN1C[C@@H](NC(=O)c2ccc(-c3ccccc3)cc2)C[C@H]1c1nc(-c2ccncc2)no1	11µM*
COCCN1CCC(CN(Cc2ccncc2)C(=O)c2csc(C)n2)CC1	7%
O=C(Cc1ccc(C(F)(F)F)cc1)N1CCC2OCCN(Cc3ccccc3)C(=O)C2C1 (centres undefined)	i
CN1C[C@@H](NC(=O)c2cccnc2)C[C@H]1c1nc(-c2cccnc2)no1	2%[44.1 µM]
NC(=O)[C@@H](Cc1ccccc1)NC(=O)C1=C[C@@H](NC(=O)c2ccco2)[C@@H](O)[C@H](O)C1	-14%[44.1 µM]
CC(C)OCCCNC(=O)C1N(C(C)C)C(=O)C12CCCC2 (centres undefined)	33%
SMILES	Pf Dd2 inh
CCC1Oc2ccc(NC(=O)c3cccs3)cc2CN(Cc2ccc(OC)cc2)C1=O (centres undefined)	i
Nc1cccn2nc(-c3ccccc3)nc12	-9%
COc1ccc(Br)cc1CNC(=O)c1ccc2c(c1)N(Cc1ccc(C)cc1)CCS2	-1%
CCC1(N2CCN(C(=O)COc3cccc(Cl)c3)CC2)CCN(S(C)(=O)=O)C1 (centres undefined)	i
COc1cccc(CC(=O)NC2CCCN(c3cc(-c4ccc(F)cc4)[nH]n3)C2)c1 (centres undefined)	i
C=CCN(C)C[C@H]1CN2CC[C@H]1C[C@@H]2CNC(=O)Nc1ccccc1	-17%[44.1 µM]
CCC1Oc2ccc(NC(=O)c3ccc(C#N)cc3)cc2CN(Cc2ccccc2F)C1=O (centres undefined)	-16%
COc1ccc(-c2ccc3nc(-c4cccc(Cl)c4)oc3c2)c(OC)c1OC	-5%
COCCCNc1cc(-c2ccccc2OC)nc2c(C)noc12	18%[44.1 µM]
COc1ccc(C(=O)Nc2ccc3c(c2)CCCN3S(=O)(=O)c2ccc(C)cc2)cc1	i
O=S(=O)(c1cccs1)N1C[C@@H](c2ccc(F)cc2)[C@@H]2[C@H]1C1CCN2CC1	5.6µM*
OCCNc1ncnc2ccc(-c3cccc(O)c3)cc12	8.9µM*
O=C(NC1CCN(c2cc(C(F)(F)F)ncn2)CC1)c1cccc(Cl)c1	-6%
Cc1cc(C(F)(F)F)nn1CCNC(=O)[C@H]1CCC[C@H](O)C1	-10%
CCn1nccc1C(=O)N1CCC(OCC2CC2)C1 (centres undefined)	26%
CCN(CC)C(=O)[C@@H]1CCC[C@@H](NCc2cccc3c2OCO3)CN(C)C(=O)C1	-2%[44.1 µM]
CCc1ccccc1NC(=O)CC1CCN(c2ccnc(OC)n2)CC1	i
CCS(=O)(=O)c1ncc(N(Cc2ccco2)Cc2ccccc2F)c(C(=O)Nc2cccc(Cl)c2)n1	4µM*
COCCN1C(=O)CS(=O)(=O)C12CCN(C(=O)c1ccc(Cl)cc1)CC2	12%
CCc1ccc(-c2nc(CSCC(=O)NCc3ccccc3OC)c(C)o2)cc1	-8%
COc1cccc(-c2nc(SCC(=O)Nc3ccc4c(c3)OCO4)c(-c3ccccc3)[nH]2)c1	-22%
COc1cccc(CC(=O)N2CCCN(c3cc(-c4ccccc4)[nH]n3)CC2)c1	i
Cc1cn2nc(C(=O)N3CCC(NC(=O)c4cccc(Cl)c4)CC3)cc2c(=O)[nH]1	i
CC(=O)Nc1ccc(S(=O)(=O)NC[C@H]2C[C@@H]3CCN2C[C@@H]3c2cc(-c3ccco3)nc(C)n2)cc1	i
O=C1NC2(CCCN(C(=O)c3ccc(Cl)cc3)C2)Oc2ccccc21 (centres undefined)	15%
SMILES	Pf Dd2 inh
Cc1noc(C)c1C(=O)N1CCC2(CC1)CC(N[S+](C)(=O)[O-])c1ccccc12 (centres undefined)	4%
O=C(c1ccccc1)N1CCC(Cc2nc(-c3ccncc3)n[nH]2)CC1	1.3µM*
CCNC(=O)N[C@H]1[C@H](O)[C@H](O)C[C@@H]1c1ccc(C)cc1	-11%[44.1 µM]
O=C(O)CCC(=O)N1Cc2ccccc2CC2(CCCCN2Cc2ccncc2)C1 (centres undefined)	13%
O=C(Nc1cccc(-c2ccco2)c1)C1CCN(Cc2ccc(CO)o2)CC1	-25%
COc1cccc(C(=O)NC2CCN(c3cnn(C)c(=O)c3)CC2)c1OC	-6%
CC(C)N1C[C@H](O)C[C@H]1c1nc(-c2cccc([N+](=O)[O-])c2)no1	-12%[44.1 µM]
COc1ccc(OC)c(Nc2sc(C(=O)c3ccccc3)c(N)c2S(=O)(=O)c2ccccc2)c1	8.9µM*
COc1ccc(-c2n[nH]c3c2CC(=O)N(CCOc2ccccc2)C3)cc1F	-16%[44.1 µM]
CC(=O)Nc1cccc(-c2ccc(COc3ccc4c(cnn4CCC(=O)O)c3)cc2)c1	i
O=c1c2c(CO)c(-c3ccccc3)nn2ccn1Cc1cccc(F)c1	i
CCc1ccc(C(=O)N2CCc3[nH]nc(C(=O)NCCCc4ccccc4)c3C2)cc1	i
Cn1ccnc1C(=O)N1CCC(Oc2cccc(F)c2)C1 (centres undefined)	7.9µM*
COc1cccc(CC(=O)N2CCCC(CN3CCCC3)CC2)c1 (centres undefined)	1µM*
O=C(NCc1nc(-c2cccc(F)c2)c(-c2ccccn2)[nH]1)[C@@H]1C[C@@H](O)CN1	13%
